Rows were chosen to be rich in hits. Some 10% of all compounds tested hit in one or more screens of this group.
Gal4-VP16 FLuc – inhibits Gal4-VP16 luciferase reporter, ROR gamma counter-screen. AID 2546. Potency, µM (doses to about 53.6 µM), without a hit: at the highest dose activity, negative = inhibition, actives largely listed as inhibitors. hit rate 3.5% among 310,000. Drosophila S2 Gal4-VP16 UAS-luciferase, luminescence, 20 h;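 further: Gal4-VP16 expression switched on by copper sulfate through the metallothionein promoter; on the % scale 0 is the no-effect control and ±100 the full control effect; nearly all actives have a fitted effect of over 50% in size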
SW480 rerep – DNA re-replication induction in SW480 cells; SW480 DNA re-replication, Hoechst DNA content imaging, 48 h; Potency, µM (titrated, usually from 46.1 µM), without a hit: top-dose re-replication activation, most hits filed as activators; hit rate 1.8% among 340,000; further: % of control where 0% means no effect; nearly all actives have a fitted effect of over 55% in size
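Compounds, transferred as 23 nL by pin tool, were incubated with cells for 48 hr; DNA content per nucleus was then quantified by Hoechst staining and fluorescence plate imaging.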
MCF10A rereplic – induces DNA re-replication in MCF 10a normal breast cells | Potency, µM (series often up to 46.1 µM), inactives show at the highest dose activity, positive = re-replication, hits mostly activators | AID 624296 | MCF 10A DNA re-replication, Hoechst nuclear intensity, 48 h | hit rate 2.9% among 350,000; further: % of control where 0% means no effect; nearly all actives have a fitted effect of over 50% in size
KB-V1 MDR tox – KB-V1 MDR subline cytotoxicity; KB-V1 MDR cells viability, CellTiter-Glo, 72 h; Potency, µM (titrated, usually from 46.1 µM), hits mostly cytotoxic; hit rate 3.4% among 400,000; further: on the % scale 0 is the no-effect control and ±100 the full control effect; nearly all actives have a fitted effect of over 60% in size
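Cytotoxicity toward P-gp-expressing KB-V1 cells was determined as loss of CellTiter-Glo luminescence after 72 h at 37 degrees C. Compounds were tested in quantitative HTS format across a concentration range, with curves fitted to normalized data.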
KB-3-1 cytotox – KB-3-1 parental cell cytotoxicity; hit rate 1.4% among 400,000; AID 1347075; KB-3-1 viability, CellTiter-Glo ATP luminescence, 72 h; Potency, µM (highest dose often 46.1 µM), most hits filed as cytotoxic; further: on the % scale 0 is the no-effect control and ±100 the full control effect; nearly all actives have a fitted effect of over 60% in size
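Luminescent ATP read-out (CellTiter-Glo) measures survival of drug-naive KB-3-1 cells after 72 h compound exposure at 37 °C. Titration series was screened from lowest to highest concentration, with DMSO vehicle plates as background controls.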
RORg inh – ROR gamma (mouse) transcription inhibition | P51450 | Drosophila S2 Gal4-RORgamma UAS-luciferase reporter, 20 h | Potency, µM (highest dose often 53.6 µM), for the others: at the top dose activity change, negative = inhibition, actives largely listed as inhibitors | hit rate 5.4% among 310,000 | AID 2551; further: on the % scale 0 is the no-effect control and ±100 the full control effect; nearly all actives have a fitted effect of over 60% in size
Target sequence (P51450 whole entry, looked up, the tested form may be a part): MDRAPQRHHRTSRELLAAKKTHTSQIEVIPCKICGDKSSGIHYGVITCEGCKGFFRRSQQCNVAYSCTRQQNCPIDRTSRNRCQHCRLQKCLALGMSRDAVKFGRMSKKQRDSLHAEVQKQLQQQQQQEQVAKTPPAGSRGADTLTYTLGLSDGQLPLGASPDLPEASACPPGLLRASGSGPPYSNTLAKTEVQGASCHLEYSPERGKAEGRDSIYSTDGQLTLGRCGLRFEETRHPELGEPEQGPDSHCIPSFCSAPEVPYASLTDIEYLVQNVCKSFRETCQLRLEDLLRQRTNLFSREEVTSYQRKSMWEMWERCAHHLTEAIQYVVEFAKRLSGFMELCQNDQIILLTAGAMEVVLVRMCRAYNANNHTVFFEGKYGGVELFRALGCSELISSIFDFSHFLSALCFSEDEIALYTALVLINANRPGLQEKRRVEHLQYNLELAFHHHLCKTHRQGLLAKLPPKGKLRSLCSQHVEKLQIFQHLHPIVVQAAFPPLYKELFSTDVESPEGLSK
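A Gal4/UAS one-hybrid system in insect cells: metallothionein-promoter Gal4–ROR gamma fusion plus Photinus luciferase reporter. Copper sulfate 700 uM final, 20 hr ambient incubation, luminescent detection after 10 min with reagent.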
Starred values were filed as active, the others as inactive; i = inactive; ? = inconclusive; nt = not tested or not shown; ! = not active in a repeat; [ ] = another dose, or the depositor's remark. The call rests on the fitted dose curve; in most records, active means well fitted curve in the direction sought with a large enough effect; inconclusive means small, poorly fitted or top-dose-only effect, or another doubt; inactive means no such curve, though single readings can be large; an effect the other way counts as inactive or inconclusive. Potency means the concentration at half of the fitted maximal effect.

SMILES | Gal4-VP16 FLuc | SW480 rerep | MCF10A rereplic | KB-V1 MDR tox | KB-3-1 cytotox | RORg inh
Cc1ccc(NC(=O)Nc2cccc([N+](=O)[O-])c2)cc1F | ? | 5% | ? | 16µM* | ? | ?
Cc1ccc(-c2cc(C(=O)Nc3c(C(=O)c4ccc(C)c(F)c4)oc4ccccc34)no2)cc1 | nt | nt | nt | ? | i | nt
C/C=C1\COC(C(=O)NCCN2CCOCC2)(C(F)(F)F)C=C1C=C1CCCCC1 (configuration not stated) | -19% | nt | nt | nt | nt | -25%
N#CC1=C(N)SC(N)=C(C#N)C1CCc1ccccc1 | ? | -13% | ? | i | i | 7.9µM*
COc1ccc(CCN2C(=O)C3C4C=CC(C3C2=O)C2C(=O)N(CCc3ccc(OC)c(OC)c3)C(=O)C42)cc1OC (configuration not stated) | 8.9µM* | 3% | 2% | i | ? | 0%
COc1ccc(NCc2cc3cc(OC)ccc3[nH]c2=O)cc1 | -12% | 26% | -7% | 18µM* | i | 34%
Cc1cc(C)n2nc(SCC(=O)Nc3cc(Cl)ccc3C)nc2n1 | nt | nt | nt | ? | i | nt
Cc1ccc(-n2ncc3c(NNC(=O)c4ccco4)ncnc32)cc1Cl | 4µM* | 72% | ? | ? | i | 3.2µM*
CCn1c2ccccc2c2n[nH]c(=S)nc21 | 8.9µM* | -34% | -2% | 6.5µM* | ? | 4µM*
CCCOCCOC(=O)c1[nH]c2c(c1C)C(=O)CC(c1cc(OC)ccc1OC)C2 (configuration not stated) | -14% | 3.7µM* | ? | 5.8µM* | 5.8µM* | ?
CC(C)(C)CC(C)(C)c1ccc(O)c(Cc2ccc(Cl)cc2Cl)c1 | ? | 3% | 30µM*! | ? | ? | ?
CO[C@@H]1COC(=O)[C@@H](CCSC)NC(=O)C/C=C\[C@@H](C)COC(=O)CCC[C@H]1C | -6%[10 µM] | nt | nt | nt | nt | -15%[10 µM]
COc1cccc([C@@H]2Oc3ccc(OC)cc3C(=O)[C@H]2OC(=O)Nc2ccc(OC(F)F)cc2)c1 | -6% | nt | nt | nt | nt | 1%
CCn1nc(NC(=O)C2CCCO2)c2cc3cccc(C)c3nc21 (configuration not stated) | -6% | 18µM* | ? | i | i | 5%
COc1ccccc1-c1nnc(C2CCN(C(=O)c3cccc(C)c3)CC2)o1 | nt | nt | nt | i | i | nt
CCOC(=S)SCC(=O)Nc1nccs1 | ? | 21% | ? | i | i | -14%
CN(C)C=O | 7% | nt | nt | nt | nt | -11%
CCNC(=S)Nc1cc(Cl)ccc1Oc1ccccc1 | 10µM* | ? | 4% | i | i | 4.5µM*
CN(C)c1ccc(CNC(=O)CC[C@H]2O[C@@H](n3cnc4c(NC(=O)c5ccccc5)ncnc43)[C@H](O)[C@@H]2O)cc1 | nt | nt | nt | i | i | nt
COc1cccc([C@@H]2Oc3ccc(Br)cc3C(=O)[C@H]2OC(=O)Nc2ccc(OC(F)F)cc2)c1 | -6% | nt | nt | nt | nt | ?
O=C(CSc1nnnn1-c1ccccc1F)NNC(=O)c1ccco1 | 2% | -31% | ? | i | i | 14%
O=C(Nc1ccc(S(=O)(=O)N2CCN(Cc3ccccc3)CC2)cc1)c1cnccn1 | 1% | -3% | 4% | 2.3µM* | 10µM* | 43%
N=c1oc2ccccc2cc1C(=O)Nc1ccccc1 | ? | -3% | 5% | i | i | ?
COc1cc2c3nnc(-c4ccc(F)cc4)c-3cn(Cc3ccccc3)c2cc1OC | 7.1µM* | ? | ? | i | ? | 11µM*
COc1ccc2ccccc2c1C1CC(=O)N2CN(Cc3ccco3)CSC2=C1C#N (configuration not stated) | ? | 8% | 5% | i | i | 10µM*
SMILES | Gal4-VP16 FLuc | SW480 rerep | MCF10A rereplic | KB-V1 MDR tox | KB-3-1 cytotox | RORg inh
Cc1ccc(CN2C(=O)CC(c3ccc(Cl)cc3)c3c(C)nn(-c4nc(C)cc(C)n4)c32)cc1 (configuration not stated) | nt | nt | nt | i | i | nt
Cc1ccc(CN2CCCC2(C)C(=O)NC(C)C)cc1 (configuration not stated) | nt | nt | nt | i | i | nt
COCCNC(=S)N/N=C(\C)c1cccc([N+](=O)[O-])c1 | 7.1µM* | -1% | 10% | i | i | 3.5µM*
O=C(Nc1cccc(-c2nn[nH]n2)c1)c1cccs1 | 10µM* | -3% | 4% | ? | i | 7.9µM*
CCOC(=O)N1CCN(c2nc(-c3cccc(OC)c3)cc(C(F)(F)F)n2)CC1 | -4% | 0% | ? | i | i | 11%
O=C(Nc1ccc(Cl)c(Cl)c1)Nc1nccs1 | 1% | 2.3µM* | 13µM* | 4.1µM* | 4.6µM* | -1%
O=[N+]([O-])c1ccccc1/C=C/C=N/n1c(-c2ccco2)n[nH]c1=S | 6% | 12% | ? | i | i | 8.9µM*
Cn1c(C2CCCCC2)nc2ccccc21 | ? | -54% | ? | i | i | 11µM*
Cn1cc(C2=C(c3cn(CCCSC(=N)N)c4ccccc34)C(=O)NC2=O)c2ccccc21 | ? | nt | nt | ? | 4.1µM* | ?
Cc1ccc2c(c1)c1c3n2CCN[C@H]3CCC1 | -5% | -4% | ? | nt | nt | -22%
CC(C)c1ccc(NC(=O)CSc2nc3ccccc3nc2N2CCCC2)cc1 | -6% | -3% | ? | i | i | -23%
O=C(/C=C/c1ccc(F)cc1)NC(=S)Nc1ccccc1C(=O)NC1CCCCC1 | 13µM* | ? | ? | 16µM* | i | ?
CC(C)[C@H]1COCCS(=O)(=O)N1Cc1cccc([N+](=O)[O-])c1 | nt | nt | nt | i | i | nt
CN1CCN(C(=O)c2ccc(CSc3ccc(Cl)cc3)cc2)CC1 | -14% | 15% | 1% | 7.3µM* | ? | ?
O=C(NC(=S)Nc1ccc(S(=O)(=O)N2CCCCC2)cc1)c1cccs1 | ? | 13% | 7% | 3.3µM* | ? | 4.5µM*
CN(C)CCC(=O)c1cccc(Br)c1 | -11% | ? | 18µM* | i | i | ?
CCn1c(CSc2nc(C)cc(C)n2)nnc1SCC(=O)Nc1cccc2ccccc12 | 0% | 2% | -5% | i | i | -35%
COc1ccc2c(c1)cc1c(=O)n(CC(=O)NC3CC3)nc(C)n12 | nt | nt | nt | i | i | nt
COc1ccc(NC(=O)C(=O)NCC2CCCN2S(=O)(=O)c2ccc(C)cc2)cc1 (configuration not stated) | nt | ? | ? | 0.23µM* | 0.15µM* | nt
COc1ccc(CC(=O)Nc2cccc(S(=O)(=O)N3CCCCCC3)c2)cc1OC | 11µM* | 5% | -2% | 1.8µM* | 2.9µM* | -25%
C=CCNC(=O)c1c(N)n(-c2cccc(S(N)(=O)=O)c2)c2nc3ccccc3nc12 | -20% | 4.1µM* | 3.3µM* | i | ? | ?

Bioassay records as filed in PubChem BioAssay.
